Screening results as filed in PubChem BioAssay.
Hits are enriched below; roughly 12% of the tested compounds scored in any of these assays.
HP1b binding inh: HTS for Inhibitors of HP1-beta Chromodomain Interactions with Methylated Histone Tails; actives 0.56% (n = 390,000); Chromobox protein homolog 1 (Homo sapiens), P83916; AlphaScreen HP1-beta / biotin-H3K9me3 peptide binding; Potency, µM (highest dose often 114 µM), inactives show at the top dose activity change, negative = inhibition, actives largely listed as inhibitors; note: nearly all actives have a fitted effect of over 70% in size
Target sequence (P83916 whole entry, looked up): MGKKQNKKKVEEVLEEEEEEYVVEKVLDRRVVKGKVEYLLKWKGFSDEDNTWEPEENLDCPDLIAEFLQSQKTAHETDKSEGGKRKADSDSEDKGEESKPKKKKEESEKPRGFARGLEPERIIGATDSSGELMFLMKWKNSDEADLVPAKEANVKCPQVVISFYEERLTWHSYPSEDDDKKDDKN
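Compound inhibition of the preformed complex between 50 nM HP1-beta and 50 nM biotinylated H3K9me3 peptide was read by AlphaScreen. Buffer was PBS pH 7.4 with 0.01% Tween-20. Incubations ran 30 min at room temperature, with 10 ug/mL donor/acceptor beads.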
Sfp PPTase inh: qHTS Assay for Inhibitors of Bacillus subtilis Sfp phosphopantetheinyl transferase (PPTase); 4'-phosphopantetheinyl transferase ffp (Bacillus subtilis), Q9F4F7; Biochemical Sfp PPTase activity, qHTS; Potency, µM, without a hit: largest response in the series, negative = inhibition, most hits filed as inhibitors; actives 3.5% (n = 310,000); AID 1490, 2009;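 note: the enzyme is Sfp with the accession as filed and its product quenches rhodamine fluorescence; 0% = enzyme reaction without inhibitor and -100% = no enzyme wells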
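Compounds were incubated with enzyme (final 15 nM) for 15 min at room temperature before substrate addition started the reaction. Fluorescence at 525 nm excitation, 598 nm emission was recorded immediately and after 30 minutes.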
L3MBTL1 inh: qHTS Assay for the Inhibitors of L3MBTL1; Potency, µM (top dose mostly 57.1 µM), for inactives: at the top dose activity, negative = inhibition, most hits filed as inhibitors; AID 485360, 2010; AlphaScreen L3MBTL1–H3K9me1 peptide binding; actives 0.66% (n = 230,000); Lethal(3)malignant brain tumor-like protein 1 (Homo sapiens), Q9Y468; note: % is set by controls: 0 for no effect and ±100 for the full control effect; nearly all actives have a fitted effect of over 60% in size
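First, the protein-peptide complex forms for 30 min at room temperature (L3MBTL1 50 nM, biotinylated H3K9me1 peptide 75 nM). Next, compounds are pin-transferred and incubated 30 min. Finally, AlphaScreen beads are added and read after 30 min.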
BAZ2B block: qHTS Assay for Inhibitors of BAZ2B; actives 4.4% (n = 360,000); AlphaScreen BAZ2B-H3K14Ac peptide displacement; Potency, µM (top dose mostly 114 µM), inactives show top-dose activity change, negative = inhibition, most hits filed as inhibitors; Bromodomain adjacent to zinc finger domain protein 2B (Homo sapiens), Q9UIF8; note: % is set by controls: 0 for no effect and ±100 for the full control effect; nearly all actives have a fitted effect of over 60% in size
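Compounds, titrated to a top concentration of 110 uM, were incubated 30 min at room temperature with preformed BAZ2B/acetyl-K14 H3 peptide complex (50 nM each). Proximity signal was measured by AlphaScreen after 20 min with beads.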
JMJD2A Tudor: qHTS Assay for Inhibitors of JMJD2A-Tudor Domain. Lysine-specific demethylase 4A (Homo sapiens), O75164. AlphaScreen JMJD2A-Tudor / H3K4me3 peptide binding. Potency, µM (series often up to 114 µM), inactives show top-dose activity change, negative = inhibition, actives largely listed as inhibitors. actives 4.4% (n = 390,000); note: % is set by controls: 0 for no effect and ±100 for the full control effect; nearly all actives have a fitted effect of over 50% in size
G9a inh: qHTS Assay for Inhibitors of Histone Lysine Methyltransferase G9a; actives 8.8% (n = 350,000); AID 504332, 2011; G9a H3K9 monomethylation, AlphaScreen, 2 h; Potency, µM (top dose mostly 102 µM), inactives show at the highest dose activity, negative = inhibition, actives largely listed as inhibitors; note: % is set by controls: 0 for no effect and ±100 for the full control effect; nearly all actives have a fitted effect of over 75% in size
Target sequence (Q96KQ7 913-1193 limits assumed): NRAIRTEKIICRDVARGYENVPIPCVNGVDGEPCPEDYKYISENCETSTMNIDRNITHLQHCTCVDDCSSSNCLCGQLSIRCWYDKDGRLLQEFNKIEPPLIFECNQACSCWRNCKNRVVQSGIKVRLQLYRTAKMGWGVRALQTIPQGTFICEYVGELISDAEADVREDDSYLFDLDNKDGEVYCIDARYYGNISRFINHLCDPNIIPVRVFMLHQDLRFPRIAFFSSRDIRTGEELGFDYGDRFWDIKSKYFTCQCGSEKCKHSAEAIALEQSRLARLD
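AlphaScreen detection with an anti-monomethyl H3K9 antibody quantified product after a 2 h room-temperature reaction containing 500 nM biotinylated H3K9 peptide, 20 µM SAM and 20 nM enzyme, which had been preincubated 15 min with compound.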
Starred values were filed as active, the others as inactive; ? = inconclusive; · = no result shown; ! = repeats disagree; [ ] = another dose, or the depositor's remark. Calls come from the whole dose curve; as a rule, active = well fitted curve in the direction sought with a large enough effect; inconclusive = small, poorly fitted or top-dose-only effect, or another doubt; inactive = no such curve, though single readings can be large; an effect the other way counts as inactive or inconclusive. Potency is the fitted concentration of half-maximal effect.

SMILES | HP1b binding inh | Sfp PPTase inh | L3MBTL1 inh | BAZ2B block | JMJD2A Tudor | G9a inh
CC(C)N(Cc1ccccc1)C(=O)COC(=O)C1CCN(c2ccc(C(F)(F)F)cn2)CC1 | ? | · | 14.6% | 5.6% | 11.0% | 35.5µM*
COc1ccccc1NC(=O)CN1CCN(CC(=O)Nc2ccc(F)cc2)CC1 | 40.0% | -3.0% | · | 8.9% | -2.9% | ?
CNC(=S)NNC(=O)COc1cccc(C)c1C | 10.3% | 32.0% | 10.6% | 3.1% | 39.8µM* | 7.94µM*
COCc1nnc(NS(=O)(=O)c2ccc(C)cc2)s1 | 62.6% | 14.7% | · | -9.0% | ? | -8.7%[12.7 µM]
NCCc1cnc(-c2cccc(C(F)(F)F)c2)[nH]1 | · | 3.7% | · | · | · | ·
COc1ccc(/C=C2\SC(=NCc3ccccc3)N(Cc3ccccc3)C2=O)cc1OC | 48.5% | -7.4% | 3.6% | 9.4% | 2.2% | 16.6%[59 µM]
COc1ccc(C2=NO[C@@H]3C(=O)N(c4ccc5c(c4)OCCO5)C(=O)[C@H]23)cc1OC | 15.9% | 11.8% | · | 3.0% | 25.4% | -30.7%[12.7 µM]
CN(C(=S)Nc1ccccc1)c1ccccc1 | 2.0% | 9.1% | 9.2% | -19.6% | 20.5% | -10.2%
Cn1c(=O)[nH]c(=O)c2c1nc(SCC(=O)O)n2Cc1ccccc1 | ? | 18.0% | 1.6% | 7.8% | 25.1µM* | 22.4µM*
CCOc1ccc(-n2c(SCC(=O)N3CCCCC3)nc3c([nH]c4ccccc43)c2=O)cc1 | 22.6%[57 µM] | · | · | -0.5% | -1.0% | 7.0%[59 µM]
CCc1ccc(NC(=O)C(=O)NCC(c2cccnc2)N2CCN(Cc3ccccc3)CC2)cc1 (stereo not given) | 33.8% | · | · | 2.3% | -12.8% | -2.7%[59 µM]
CC(C)(C)S(=O)(=O)/C(C#N)=N/Nc1ccc(S(N)(=O)=O)cc1 | 26.6% | 8.2% | 12.9% | -23.1% | 89.1µM* | -23.8%
CCOC(=O)c1cc(S(=O)(=O)N(C)c2ccccc2)[nH]n1 | -3.8%[57 µM] | · | · | -14.4% | -6.7% | ?
CSc1cccc(NC(=S)N2CCC(N(C)C3CCCCC3)CC2)c1 | 4.5% | -16.6% | · | -20.1% | -15.5% | 50.1µM*
Cc1[nH]n(-c2ccccc2)c(=O)c1C=Nc1cccc(F)c1 | -20.0% | 11.9% | -21.6% | -36.9% | -25.1% | 44.7µM*
CC1Cc2cc(/C(O)=C3/C(=O)C(=O)N(CCCn4ccnc4)C3c3ccc(F)cc3)ccc2O1 (stereo not given) | 39.8% | 19.7% | · | -24.0%[57.1 µM] | -24.4% | 44.7µM*
O=C(c1cc2c(s1)CCC2)N1C(=O)c2ccccc2S1(=O)=O | 21.4% | -0.8% | 8.2% | 50.1µM* | ? | 39.8µM*
COc1ccc(NC(=O)CSc2nc3nc(C)c(Cc4ccccc4Cl)c(C)n3n2)cc1OC | -14.8% | · | · | -24.1% | -34.9% | -40.3%[59 µM]
COc1ccc(-c2cc(C(F)(F)F)nc(-n3cc(Cl)cn3)n2)cc1 | 27.8% | ? | · | 8.1% | -19.9% | 10.7%[12.7 µM]
COc1ccc(-c2csc(N(CCCN(C)C)C(=O)c3ccccc3Cl)n2)cc1 | -9.6% | · | · | · | ? | ·
CN1CCN(c2ccc(NC(=O)CSc3nnnn3-c3ccccc3F)cc2)CC1 | 2.5% | 0.0% | · | -21.3%[57.1 µM] | -30.3% | 79.4µM*
O=C(COC(=O)/C=C/c1ccco1)NCc1ccc(Cl)cc1Cl | 17.6% | · | -2.4% | · | -8.5% | ·
CCOc1ccc(C2N3CC4(C(C)C)CN2CC(C(C)C)(C3)C4=O)cc1OC (stereo not given) | 22.4% | · | · | -15.7% | -23.6% | -7.9%[59 µM]
O=C(NC(=S)N1CCCC1)c1cccc([N+](=O)[O-])c1 | 49.8% | 1.5% | · | -38.1% | -20.8% | 79.4µM*
CCOC(=O)C1CCCN(Cc2c(C(=O)N3CCOCC3)nc3ccccn23)C1 (stereo not given) | 7.2% | 2.8% | 12.5% | 10.5% | 1.7% | ·
SMILES | HP1b binding inh | Sfp PPTase inh | L3MBTL1 inh | BAZ2B block | JMJD2A Tudor | G9a inh
Cc1ccc(OCC(=O)OCc2cc(=O)n3nc(C4CCCCC4)sc3n2)cc1C | 14.5% | · | · | -7.0% | -10.3% | 16.2%[59 µM]
Cc1nc2cccnc2n1-c1cccc(C(=O)NCCc2ccc(S(N)(=O)=O)cc2)c1 | 32.8% | · | · | -9.4% | 11.4% | ?
Cc1ccc(S(=O)(=O)CC(c2ccccc2)N2CCCCC2)cc1 (stereo not given) | 36.4% | 20.8% | 0.8% | -12.7% | -6.9% | 50.1µM*
Cc1ccc(C(=O)NC(=S)NNC(=O)c2cccc([N+](=O)[O-])c2)cc1 | 14.3% | 12.1% | 13.9% | 11.9% | -12.0% | ·
CCOC(=O)c1c(-c2ccc(C)o2)csc1NC(=O)CN1CCC(C(N)=O)CC1 | ? | 31.6µM* | · | ? | -16.6% | 44.7µM*
CCC(NC(C)C)C(O)c1ccc(O)c(O)c1 (stereo not given) | 6.6% | ? | -3.6% | ? | ? | 26.7µM*!
O=C(NCc1ccc2c(c1)OCO2)c1ccc2c(c1)N(Cc1ccccc1F)C(=O)c1ccccc1S2=O (stereo not given) | 17.2% | · | · | -18.4% | -21.2% | 2.9%[59 µM]
CO/N=C(\C(=O)N[C@@H]1C(=O)N2C(C(=O)O)=C(COC(N)=O)CS[C@H]12)c1ccco1 | 15.2% | -11.2% | ? | -6.0% | 25.1µM* | ?
C#CCOCCOCCOCCNc1nc(N2CCN(C(=O)CCCCCCCCCCNC(=O)[C@@H](CCSC)n3cc(CCO)nn3)CC2)nc(N2CCN(C(=O)CCCCCCCCCCNC(=O)[C@H](CCC(=O)O)n3cc(CCCCCN)nn3)CC2)n1 | 6.6% | · | -3.0% | -12.5% | -35.9% | -10.9%[2.33 µM]
CNC(=O)c1c(NC(=O)c2nc(SCc3ccc(C)cc3)ncc2Cl)sc2c1CCCC2 | 15.5% | · | · | -4.5% | -11.3% | 1.1%[59 µM]
COc1cccc(-c2nc(N3CC(C)CC(C)C3)c3ccccc3n2)c1O (stereo not given) | ? | ? | -6.6% | ? | ? | 35.5µM*
O=C1NCc2c1c1c3ccccc3[nH]c1c1[nH]c3ccccc3c21 | 1.0%[57 µM] | · | · | · | -17.7%[57.1 µM] | ·
COc1cc(CCC(=O)Nc2ccc(C)c(S(=O)(=O)N(C)C)c2)cc(OC)c1OC | 38.2% | 9.5% | 7.1% | 3.3% | -3.4% | 25.1%[59 µM]
CCOC(=O)c1scc(-c2ccc(C)cc2)c1S(=O)(=O)Nc1ccc(OC)c(Cl)c1 | -5.8% | · | · | -19.1% | -22.0% | ?
CCOC(=O)c1c(NC(=O)CSc2nc(-c3ccc(OC)cc3)cc(C(F)(F)F)n2)sc(C)c1C | -18.9% | · | · | -8.7% | -20.3% | 4.47µM*
